For 8 molecules, growth inhibition results are on record in PubChem BioAssay (NCI).

Each structure is given as a SMILES string. “And” between values parts separate entries of the source, which are not always exact repeats. Equal entries are not always repeated. Compounds without any hit were thinned out: in the full panel of roughly 79,000, 15% have a hit. A number with no mark means an inactive call. The source made the active and inactive calls. Rule as the data show it: active = growth inhibition above about 70%; inactive = the rest.

The assay can be described thus: NCI Yeast Anticancer Drug Screen. Data for the wt2 strain (AID 169).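 Also: 0% = growth of vehicle-treated yeast cultures.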 The conditions noted are these: S. cerevisiae wt2 strain growth inhibition, hits give high values. The protocol: Growth inhibition of yeast strains with defined genetic alterations is measured as a screen for potential anti-cancer activity. Selected strains with alterations in DNA damage repair or cell cycle control were exposed to compounds and growth inhibition was measured relative to vehicle treated controls. The strain used in this assay is wt2

With `COc1ccc([N+]2=NC(c3ccc([N+](=O)[O-])cc3)=NN(c3ccccc3)C2)cc1`, the growth inhibition is 0% and 1% (at 1.2 µM); -1% (at 3.7 µM); -2% (at 11.0 µM); 27% and 7% (at 33.0 µM); 93% (active) (at 100.0 µM).

Turning to `S=C1NC2(CCCCC2)NC12CCCCC2`, the growth inhibition is -2% (at 1.2 µM); -2% (at 3.7 µM); 3% (at 11.0 µM); 14% (at 33.0 µM); 16% (at 100.0 µM).

For `C/C(CCl)=N/NC1=NC(c2ccccc2Cl)P(=O)(NCCCNP2(=O)SC(N/N=C(/C)CCl)=NC2c2ccccc2Cl)S1` (stereo not given), the growth inhibition was 0% (at 1.2 µM); -2% (at 3.7 µM); -2% (at 11.0 µM); 17% (at 33.0 µM); 13% (at 100.0 µM).

For `C[N+](C)(C)CC1CCCC(C[N+](C)(C)C)C1=O` (stereo not given), the growth inhibition was -3% (at 1.2 µM); 7% (at 3.7 µM); 2% (at 11.0 µM); 5% (at 33.0 µM); 94% (active) (at 100.0 µM).

For the molecule `COC1C(O)C(C)OC(OC2C(Oc3cccc4c(O)c5c(=O)oc6ccc(C)c7c(=O)oc(c34)c5c67)OC(C)C(O)C2O)C1O` (stereo not given), the growth inhibition is, setting by setting: (at 1.2 µM) 0%; (at 3.7 µM) 3%; (at 11.0 µM) 12%; (at 33.0 µM) 22%; (at 100.0 µM) 20%.

Consider `C[CH2][Sn]1([CH2]C)[O]C2C(O)OC(CO)C(O)C2[O]1` (stereo not given), for which the growth inhibition is -58% (at 1.2 µM); -42% (at 3.7 µM); -27% (at 11.0 µM); 15% (at 33.0 µM); 82% (active) (at 100.0 µM).

In the case of `CC1CC(C)CC(C)C(O)/C(C#N)=C/C=C/CC(C2CCCC2C(=O)O)OC(=O)CC(O)C(C)C1` (stereo not given), the growth inhibition reads like this: (at 1.2 µM) 90% (active); (at 3.7 µM) 100% (active); (at 11.0 µM) 99% (active); (at 33.0 µM) 99% (active); (at 100.0 µM) 98% (active).

As for `NCCc1ccc(OCc2ccccc2)c(OCc2ccccc2)c1`, the growth inhibition (at 1.2 µM) is -15%; the growth inhibition (at 3.7 µM) is -12%; the growth inhibition (at 11.0 µM) is 37%; the growth inhibition (at 33.0 µM) was 95% (active); the growth inhibition (at 100.0 µM) is 97% (active).
